Compounds with a hit are over-represented: about 4.7% of the library has one in this group of screens.
HSP90 inh: HSP90 inhibitors, primary screen, cell lysate, luminescence. Rabbit reticulocyte lysate, luciferase refolding luminescence, 3 h. AID 1789, 2009. 290,000 compounds, 0.91% hits. Heat shock protein HSP 90 (rabbit reticulocyte lysate; luciferase refolding). inhibition, % at 5.6 µM;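 active means inhibition above the screen-wide mean plus 3 SD, computed separately per campaign, cut at about 16% in these data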;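 further: 0% = DMSO wells and 100% = 60 µM geldanamycin wells; inhibitors lower the luminescence because luciferase stays unfolded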
TWEAK Fn14 block: inhibitors of TWEAK-Fn14 signaling, primary screen, luciferase reporter cells, uHTS | 360,000 compounds, 2% hits | AID 1159606, 2016 | TWEAK-stimulated Fn14 reporter cells, luciferase luminescence, 8 h | inhibition, % at 10 µM; in the data active means inhibition above about 50%
TROY NFkB inh: inhibitors of TROY-driven NF-kB signaling, primary screen, Q293 LMP1-TROYcd cells, NF-kB luciferase, uHTS. Q293 LMP1-TROYcd NF-kB luciferase reporter, 4 h. inhibition, % at 10 µM. 360,000 compounds, 0.98% hits. AID 1347056, 2019;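 active means compounds whose plate-normalised and pattern-corrected inhibition of the luciferase reporter signal at the single screening dose is 50% or more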
HSF-1 act: HSF-1 activators, primary screen, NIH3T3-HGL cells, MG132 stress, luminescence, single point. NIH3T3-HGL HSF-1 luciferase reporter, 8 h; 100% = twice DMSO control signal. activation, % at 9 µM. 300,000 compounds, 1.7% hits;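 active means mean replicate activation of at least 50% with a set share of replicates each reaching 50%; inconclusive means only one of those two conditions met; inactive means mean below 50% and too few replicates reaching it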;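 further: 0% = median of the neutral control wells and 100% = twice that signal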
HSF1 inhib: HSF1 inhibitors in luciferase reporter cells, primary screen, cell-based, NIH3T3, luminescence; activity change, negative = inhibition, % at 7.5 µM (by protocol); 300,000 compounds, 0.77% hits; NIH3T3-HGL HSE-luciferase, MG132-induced, luminescence 8 h; hits give low values;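 active means more than half of replicate wells show activity change below -50%, luminescence cut by over half; inconclusive means some wells, but at most half, below -50%; inactive means no replicate well below -50%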;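 further: luciferase reports HSF-1 transcriptional activity via heat shock element; 0% = median of DMSO wells and -100% = zero luminescence signal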
LMP1 NFkB inh: EBV LMP1-driven NF-kappaB luciferase reporter inhibitors, primary screen, cell-based, luminescence, single point. 350,000 compounds, 0.69% hits. inhibition, % at 12.5 µM. LMP1-induced NF-kappaB luciferase reporter cells; in the data active means inhibition above about 41%; inconclusive means no clear call, values can overlap the other calls;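 further: 0% = neutral control wells and 100% = reference inhibitor control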
Starred values were filed as active, the others as inactive.

Screening Cc1cc(Cl)c(OCCN2C(=O)NC(C)(C)C2=O)c(Br)c1 returned HSP90 inh -8.7, TWEAK Fn14 block -7.6, TROY NFkB inh -13.9, HSF-1 act 13.3, HSF1 inhib 3.7 and LMP1 NFkB inh -1.0.
COc1ccc(C(CC(=O)c2ccc(C)cc2)C(C#N)C#N)cc1OC (stereo not given) was read as HSP90 inh -3.2, TWEAK Fn14 block 87.7*, TROY NFkB inh 20.2, HSF-1 act 73.0*, HSF1 inhib 50.4 and LMP1 NFkB inh 13.2.
`O=C(NCC1CCOCC1)c1ccc(OC2CCN(Cc3ccccn3)CC2)cc1` gave HSP90 inh -2.8, TWEAK Fn14 block 1.8, TROY NFkB inh 2.3, HSF-1 act 2.4, HSF1 inhib 11.7 and LMP1 NFkB inh 57.6*.
For O=c1c2cnn(-c3ccccc3)c2nc(-c2cccs2)n1-c1ccc(Cl)cc1 the results were HSP90 inh 0.9, TWEAK Fn14 block 31.1, TROY NFkB inh 6.8, HSF-1 act -2.5, HSF1 inhib -3.2 and LMP1 NFkB inh 43.9*.
Screening CCCCCC(=O)NC(=S)Nc1ccc(Br)cc1C returned HSP90 inh -2.2, TWEAK Fn14 block 1.0, TROY NFkB inh -24.9, HSF-1 act 0.9, HSF1 inhib 0.9 and LMP1 NFkB inh 43.5*.
Screening COc1ccc(C(=O)CN(CCC(=O)O)S(=O)(=O)c2ccc([N+](=O)[O-])cc2)cc1 returned TWEAK Fn14 block -12.9, TROY NFkB inh -3.9 and LMP1 NFkB inh 60.8*.
CCOC(=O)c1cnc(SC2CCc3ccccc3C2=O)nc1N (stereo not given) was read as HSP90 inh 16.4*, TWEAK Fn14 block 49.9, TROY NFkB inh 49.5, HSF-1 act -18.7, HSF1 inhib -15.6 and LMP1 NFkB inh 7.3.
For CC1CCN(CCCCOc2ccc(C(=O)c3ccccc3)cc2)CC1 the results were HSP90 inh -0.8, TWEAK Fn14 block -2.4, TROY NFkB inh -3.8, HSF-1 act -22.2, HSF1 inhib -1.2 and LMP1 NFkB inh -2.2.
Screening C=CCNC(=O)CSc1nnc(-c2cccc(S(=O)(=O)N3CCOCC3)c2)o1 returned TWEAK Fn14 block 12.6, TROY NFkB inh 0.5 and LMP1 NFkB inh 3.1.
`COc1ccc(/C=N/Nc2cc(C)nc3ccc(OC)cc23)c(OC)c1` gave HSP90 inh 0.1, TWEAK Fn14 block 86.4*, TROY NFkB inh 81.7*, HSF-1 act 16.2, HSF1 inhib -6.5 and LMP1 NFkB inh 70.2*.
`CC(=O)Nc1cc(-c2cccc(N)c2)cn2c(-c3ccccc3)cnc12` gave TWEAK Fn14 block 39.3 and TROY NFkB inh 16.1.
O=C(/C=C/[C@H]1O[C@@H](n2ccc(=O)[nH]c2=O)[C@H](O)[C@@H]1O)NCc1ccco1 was read as TWEAK Fn14 block 5.2 and TROY NFkB inh -3.9.
Screening Cc1nc(C)c(C(=O)Nc2ccccc2)s1 returned HSP90 inh 0.8, TWEAK Fn14 block -10.7, TROY NFkB inh -4.8, HSF-1 act 17.9, HSF1 inhib 4.9 and LMP1 NFkB inh 1.4.
`Oc1ccc(/C=N/Nc2nc(-c3ccc(Cl)cc3)cc(C(F)(F)F)n2)cc1` gave HSP90 inh 5.3, TWEAK Fn14 block 79.0*, TROY NFkB inh 45.0, HSF-1 act 3.0, HSF1 inhib 6.2 and LMP1 NFkB inh -2.3.
Screening O=C(OCc1ccccc1)/C(=C/c1cccc2ccccc12)NC(=O)c1ccccc1 returned HSP90 inh 7.6, TWEAK Fn14 block 14.2, TROY NFkB inh 8.0, HSF-1 act 8.5, HSF1 inhib 1.9 and LMP1 NFkB inh -4.7.
Screening Cc1cc(C)c(C(N)=O)c(SCC(=O)c2cc(C)n(-c3cc(C)on3)c2C)n1 returned TWEAK Fn14 block 27.1, TROY NFkB inh 32.8 and LMP1 NFkB inh 5.8.
Screening C=CCN1C(=O)C(Cc2ccc(OC)cc2)S/C1=N/N=C/c1ccco1 (stereo not given) returned HSP90 inh 3.2, TWEAK Fn14 block -9.6, TROY NFkB inh -25.5, HSF-1 act -65.9, HSF1 inhib -57.4* and LMP1 NFkB inh -24.3.
`S=C(NCc1ccccn1)Nc1ccccc1Cl` gave HSP90 inh -1.1, TWEAK Fn14 block -44.9, TROY NFkB inh -78.5, HSF-1 act 63.2*, HSF1 inhib 36.4 and LMP1 NFkB inh -13.0.

Source: PubChem BioAssay (several laboratories)
